{"source": "PubChem BioAssay (Tox21)", "note": "Records with an inconclusive call do not appear. A call without a number means that no potency is given here. Calls of active or inactive are those of the source. Calls follow the shape of the dose curve; as a rule, active = well fitted activation curve with a large enough effect in the repeat runs; inconclusive = weak or mixed curves; inactive = flat fitted curve, though single readings scatter.", "data": [{"experiment": "A CellTox Green Cytotoxicity Assay to monitor cytotoxicity in HEK293 cells - 24 hour (AID 1224875); also: nearly all actives have a fitted effect of over 45% in size", "conditions": "CellTox Green fluorescence; series mostly up to 76.8 µM", "from_the_text": "National Center for Advancing Translational Sciences [NCATS]\nNIH Chemical Genomics Center [NCGC]\nU.S. Environmental Protection Agency [EPA]\nNational Institutes of Environmental Health Sciences [NIEHS]\nNational Toxicology Program [NTP]\nCell-based models are critical for drug discovery. Determining the natural cytotoxic effects resulting from test compounds is an essential research activity. A CellTox Green Cytotoxicity Assay to monitor cytotoxicity in real time of continues cell culture during 40 hours of the compound treatment was used to screen Tox21 10K library compounds in Hek293 cells. CellTox Green Cytotoxicity Assay is a nonlytic, homogeneous, biofluorescent method to measure cytotoxicity in cell culture after experimental manipulation. The assay system uses a proprietary asymmetric cyanine dye that is excluded from viable cells but preferentially stains the dead cell's DNA. […] Viable cells produce no appreciable increases in fluorescence. Therefore, the fluorescence signal produced by the binding interaction with dead cell DNA is proportional to cytotoxicity.\nThe mixture of Hek293 cell suspension and reagents were dispensed at 600cells/6 ul/well in 1536-well tissue culture treated black solid bottom plates using a Multidrop dispenser. After the assay plates were incubated at a 37 C/5% CO2 incubator for 5 hours, 23 nL of compounds dissolved in DMSO, positive and negative controls was transferred to the assay plate by a pintool work station. The plates were incubated at 37 C for 40 hours. The fluorescence intensity were measured at 0h, 8h, 16h, 24h, 32h and 40h time points using ViewLux plate reader during compound treatment.", "values": [{"smiles": "O=C1CCCCCN1", "Potency": "inactive"}, {"smiles": "CCCCNC(=O)NS(=O)(=O)c1ccc(N)cc1", "Potency": "inactive"}, {"smiles": "NC(=O)OCC(COC(N)=O)c1ccccc1", "Potency": "inactive"}, {"smiles": "Cc1cnc(NC(=O)C2=C(O)c3ccccc3S(=O)(=O)N2C)s1", "Potency": "inactive"}, {"smiles": "CC(=O)c1ccc(S(=O)(=O)NC(=O)NC2CCCCC2)cc1", "Potency": "inactive"}, {"smiles": "NCCNc1cccc2ccccc12", "Potency": "inactive"}, {"smiles": "CC(C)(C)NCC(O)c1ccc(O)c(CO)c1", "note": "(stereo not given)", "Potency": "inactive"}, {"smiles": "OCCCc1ccccc1", "Potency": "inactive"}, {"smiles": "CCCCOCCOCCOC(C)=O", "Potency": "inactive"}, {"smiles": "COc1ccccc1NC(=O)CC(C)=O", "Potency": "inactive"}, {"smiles": "CCN1CCCC1=O", "Potency": "inactive"}, {"smiles": "O=C(O)CN(CC(=O)O)CC(=O)O", "Potency": "inactive"}, {"smiles": "CC(O)COc1ccccc1", "note": "(stereo not given)", "Potency": "inactive"}, {"smiles": "CN/C(=C\\[N+](=O)[O-])NCCSCc1ccc(CN(C)C)o1", "Potency": "inactive"}, {"smiles": "NC(=O)c1ccc([N+](=O)[O-])cc1Cl", "Potency": "inactive"}, {"smiles": "CN(C)Cc1cc(CN(C)C)c(O)c(CN(C)C)c1", "Potency": "inactive"}, {"smiles": "Cn1cnc2c1c(=O)[nH]c(=O)n2C", "Potency": "inactive"}, {"smiles": "C[C@]12C[C@H](O)[C@H]3[C@@H](CCC4=CC(=O)CC[C@@]43C)[C@@H]1CC[C@@H]2C(=O)CO", "Potency": "inactive"}, {"smiles": "CCCCOC(=O)CCCCCCCCC(=O)OCCCC", "Potency": "inactive"}, {"smiles": "Cc1c(N(C)CS(=O)(=O)O)c(=O)n(-c2ccccc2)n1C", "Potency": "inactive"}, {"smiles": "CC(=O)OC/C=C(C)/C=C/C=C(C)/C=C/C1=C(C)CCCC1(C)C", "Potency": "inactive"}, {"smiles": "Nc1ccc(N=Nc2ccccc2)c(N)n1", "Potency": "inactive"}, {"smiles": "O=C(O)Cc1cccc2ccccc12", "Potency": "inactive"}, {"smiles": "CN(C)C=O", "Potency": "inactive"}, {"smiles": "CC1=C(/C=C/C(C)=C/C=C/C(C)=C/C(=O)O)C(C)(C)CCC1", "Potency": "inactive"}, {"smiles": "Cc1cccc2ccccc12", "Potency": "inactive"}, {"smiles": "C#C[C@]1(O)CC[C@H]2[C@@H]3CCc4cc(O)ccc4[C@H]3CC[C@@]21C", "Potency": "inactive"}, {"smiles": "CC(=O)/C=C/C1=C(C)CCCC1(C)C", "Potency": "inactive"}, {"smiles": "COCC(C)N", "note": "(stereo not given)", "Potency": "inactive"}, {"smiles": "C[C@]12CC[C@@H]3c4ccc(O)cc4C[C@@H](CCCCCCCCCS(=O)CCCC(F)(F)C(F)(F)F)[C@H]3[C@@H]1CC[C@@H]2O", "note": "(stereo not given in full)", "Potency": "inactive"}, {"smiles": "C[C@]12CC[C@@H]3c4ccc(O)cc4CC[C@H]3[C@@H]1CCC2=O", "Potency": "inactive"}, {"smiles": "CCN(CC)CCOC(=O)c1ccc(N)cc1", "Potency": "inactive"}, {"smiles": "CC(C)=CCC/C(C)=C/CO", "Potency": "inactive"}, {"smiles": "C=C(C)C(N)=O", "Potency": "inactive"}, {"smiles": "C/C=C/c1ccc(O)c(OC)c1", "Potency": "inactive"}, {"smiles": "O=C(OCc1ccccc1)c1ccccc1", "Potency": "inactive"}, {"smiles": "COC(=O)c1ccc(O)cc1", "Potency": "inactive"}, {"smiles": "CCCCOCCOCCSC#N", "Potency": "inactive"}, {"smiles": "COC(=O)C1CCC(C(=O)OC)CC1", "note": "(stereo not given)", "Potency": "inactive"}, {"smiles": "COc1ccc(O)cc1", "Potency": "inactive"}]}]}
